# Key:
# Test in all cases: PBM binding z-score (relative to random genomic background probes); higher = stronger binding; sequences stand for … in GC…GCGATTGACAGCGTAGAATGAAGG
# [1] = test system: FXR:RXRa (NR concentration 270 nM, RXRa partner concentration 90 nM)
# In short: (§1)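 Custom Agilent 4×180K protein-binding microarrays carried double-stranded probes, each with a 34-nt variable region. These regions held direct-repeat seeds, single-nucleotide variants, half-site ablations and random human genomic background sequences. Ligand-free nuclear receptor dimers were incubated on the arrays for 1 h, antibodies against each partner (one per run) detected binding, and scanned fluorescence was regression-normalized. Binding z-scores take the random background probes as reference.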
# [2] = test system: LXRa:RXRa (NR concentration 270 nM, RXRa partner concentration 90 nM)
# In short: as §1
# [3] = test system: LXRa homodimer (NR concentration 270 nM)
# In short: as §1
# [4] = test system: LXRb:RXRa (NR concentration 270 nM, RXRa partner concentration 90 nM)
# In short: as §1
# [5] = test system: LXRb homodimer (NR concentration 270 nM)
# In short: as §1
# [6] = test system: PPARa:RXRa (NR concentration 270 nM, RXRa partner concentration 90 nM)
# In short: as §1
# [7] = test system: PPARg:RXRa (NR concentration 180 nM, RXRa partner concentration 90 nM)
# In short: as §1
# [8] = test system: PPARg:RXRa 270nM:90nM, anti-RXR (NR concentration 270 nM, RXRa partner concentration 90 nM)
# In short: as §1
# [9] = test system: PPARg:RXRa 30nM:10nM, anti-RXR (NR concentration 30 nM, RXRa partner concentration 10 nM)
# In short: as §1
# [10] = test system: PPARg:RXRa 90nM:30nM, anti-RXR (NR concentration 90 nM, RXRa partner concentration 30 nM)
# In short: as §1
# [11] = test system: PPARg:RXRa DBDmut IVT, anti-RXR (DBD mutation: RXRa K156A/R161A, NR concentration 270 nM, RXRa partner concentration 90 nM)
# In short: as §1
# [12] = test system: PPARg:RXRa IVT, anti-PPARg (NR concentration 270 nM, RXRa partner concentration 90 nM)
# In short: as §1
# [13] = test system: PPARg DBDmut:RXRa IVT, anti-PPARg (DBD mutation: PPARg1 K132A/R137A, NR concentration 270 nM, RXRa partner concentration 90 nM)
# In short: as §1
# [14] = test system: PPARg DBDmut IVT, anti-PPARg (DBD mutation: PPARg1 K132A/R137A, NR concentration 270 nM)
# In short: as §1
# [15] = test system: PPARg homodimer (NR concentration 180 nM)
# In short: as §1
# [16] = test system: PXR:RXRa (NR concentration 270 nM, RXRa partner concentration 90 nM)
# In short: as §1
# [17] = test system: PXR homodimer (NR concentration 270 nM)
# In short: as §1
# [18] = test system: RARa:RXR (NR concentration 270 nM, RXRa partner concentration 90 nM)
# In short: as §1
# [19] = test system: RARa homodimer (NR concentration 270 nM)
# In short: as §1
# [20] = test system: RARb:RXRa (NR concentration 270 nM, RXRa partner concentration 90 nM)
# In short: as §1
Sequence,PBM binding z-score [1],PBM binding z-score [2],PBM binding z-score [3],PBM binding z-score [4],PBM binding z-score [5],PBM binding z-score [6],PBM binding z-score [7],PBM binding z-score [8],PBM binding z-score [9],PBM binding z-score [10],PBM binding z-score [11],PBM binding z-score [12],PBM binding z-score [13],PBM binding z-score [14],PBM binding z-score [15],PBM binding z-score [16],PBM binding z-score [17],PBM binding z-score [18],PBM binding z-score [19],PBM binding z-score [20]
TCGAGTAGGTTAGTGGGGGCATTCAGCCAACATA,1.28,1.52,0.619,3.73,6.59,2.68,2.05,3.03,1.76,2.53,3.24,4.33,4.17,4.96,1.66,2.68,1.78,1.76,0.673,1.39
AGAATGAGGTTATTAAGAACAGGGAATTGCGGTC,1.53,1.45,0.11,1.22,0.0569,2.3,1.53,1.67,0.448,1.02,3.07,2.57,0.828,0.0753,0.538,1.13,0.548,1.32,0.488,1.4
ACTCGGAGGACAAAGGCCAGAGCTACGCCAGTGA,-0.254,-0.622,-0.482,-1.08,-0.835,0.196,1.47,2.38,0.441,1.97,-0.0476,-0.304,-0.91,-1.31,-0.117,-0.788,-0.627,-0.794,-0.32,1.44
TCTAGCAGGCCAGAGGGCCACTCAAGAGGTACGG,-0.266,-0.338,-0.799,-0.58,-1.64,0.104,0.795,1.97,1.77,1.71,0.914,-0.0389,-0.285,-0.851,-0.331,-0.535,-0.284,-0.732,-0.342,0.248
GCGACTGGGGCATCAGCAGGTTACCATAACTTAA,0.0865,0.156,0.0275,0.704,-0.886,1.33,1.21,1.03,0.757,0.397,3.62,3.27,0.296,-0.965,0.771,-0.0761,-0.654,0.57,-0.145,0.697
GGGACGAGGGCATTCGAGTTGATAGCATGGCGAT,1.09,1.84,-0.143,0.891,0.141,1.25,0.732,0.668,-0.43,0.0864,1.51,1.47,-0.173,0.189,0.254,3.68,1.37,1.08,0.349,2
CAAACTAGGTTAAGGTCAAAGTCGGTTTGTGCCA,5.87,5.27,3.87,4.36,1.08,5.45,7.13,6.97,5.07,7.2,7.61,7.5,2.24,3.72,4.36,5.2,3.07,5.71,2.29,4.32
TGAGTGAGGTTAAAGATCAGGGAACGTGGCGTCG,2.78,2.38,-0.367,1.88,1.13,4.05,3.48,4.58,2.61,3.92,0.116,1.91,0.365,0.826,1.29,2.13,0.027,3.26,0.307,2.15
ACTATTAGTTGAGACGAGGTCAACCGATAGGTTG,3.42,3.7,2.01,3.53,0.73,4.15,1.97,2.35,0.821,1.85,0.226,2.11,0.554,1.21,2.65,5.3,2.57,4.97,1.07,3.52
CCGTACGGGTCACTCCAGGTTATAGCATCGGAGT,5.48,7.91,1.62,5.38,-0.751,4.45,2.97,3.49,1.05,1.9,1.15,2.49,-0.309,-1.04,1.42,5.22,0.156,3.89,-0.104,3.64
CCGGACAGGTGAAAGGTAACTCAGTCTGGTACGC,0.736,0.472,-0.206,0.874,-0.858,3.17,4.79,5.2,3.2,5.45,1.68,2.68,-0.561,-0.876,0.751,0.988,0.241,1.91,-0.413,1.46
ATCTCTAGGTAGGACTCAGTTCAGTGAAGAACGC,0.414,0.636,0.659,0.518,1.09,0.278,0.171,0.732,0.37,0.644,0.406,0.852,0.763,1.31,0.939,0.751,1.95,0.353,1.12,0.407
GATACAGGGTCAGCTAGCGGCCAGAGTATGGAAA,4.95,2.67,-0.847,2.34,-0.774,4.56,3.77,3.29,0.52,2.01,1.01,2.05,0.0696,-0.868,1.51,2.37,-0.651,3.79,0.418,3.96
